The panel holds about 83,000 compounds, 20% with a hit somewhere; the sample as a whole holds those more often.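 Results are percent growth after 48 hours of single-concentration exposure. 100 means growth as in untreated cells, lower positive values show inhibition; negative values down to -100 show cell death.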 A number with no mark means an inactive call. Calls of active or inactive are those of the source. The calls were made as follows: active = growth percent below 10; inactive = the rest.

Some test systems named below: DU-145 prostate; K-562 leukemia; MALME-3M melanoma; MDA-MB-231 breast; RXF 393 renal; SF-268 CNS; SF-295 CNS; SF-539 CNS; UACC-257 melanoma; M14 melanoma; HCT-15 colon; HT29 colon; SNB-75 CNS; SNB-19 CNS; U251 CNS; PC-3 prostate; UACC-62 melanoma; LOX IMVI melanoma; SK-MEL-28 melanoma; SK-MEL-5 melanoma.
Common to all, as to assay: NCI-60 one-dose screen, 48 h (100 = growth as untreated, 0 = no growth, -100 = all killed)
Common to all, as to settings: 10 µM unless noted

On to `CN1CCN(CCCOc2cccc3nc(Nc4ccc(Cl)c(F)c4)ccc23)CC1`, for which the growth was 38.8% in the test on DU-145 prostate; -48.6% (active) with K-562 leukemia; 1.94% (active) in the test with MALME-3M melanoma; -57.6% (active) in the test on MDA-MB-231 breast; 54% in the test on RXF 393 renal; 44.3% in the test with SF-268 CNS. Also, the growth is 46% with SF-295 CNS; 16.9% with SF-539 CNS; -31% (active) in the test on UACC-257 melanoma; -27.7% (active) in the test with M14 melanoma; -48.3% (active) in the test on HCT-15 colon; -59.7% (active) in the test on HT29 colon. Besides, the growth is 48.2% in the test on SNB-75 CNS; 42.3% in the test with SNB-19 CNS; 26.1% in the test with U251 CNS; 39% with PC-3 prostate; -55.5% (active) in the test on UACC-62 melanoma; -96.1% (active) with LOX IMVI melanoma. Also, the growth in the test on SK-MEL-28 melanoma is 18.1%.
For the compound `O=C1c2cc3c(cc2-c2c1c1ccc(F)cc1c(=O)n2C[C@H](O)[C@H](O)[C@H](O)CO)OCO3`, the growth with DU-145 prostate was -1.68% (active); in the test on K-562 leukemia, 5.32% (active); in the test with MALME-3M melanoma it was -48.9% (active); with MDA-MB-231 breast, -1.24% (active); in the test with RXF 393 renal it was -57.2% (active); with SF-268 CNS, 1.96% (active). The growth in the test with SF-295 CNS is -23.6% (active); in the test on SF-539 CNS, -41.1% (active); with UACC-257 melanoma it was -43.4% (active); in the test with M14 melanoma it was -20.4% (active); in the test with HCT-15 colon it was 0.724% (active); in the test on HT29 colon it was -4.15% (active). The growth in the test with SNB-75 CNS is -36.9% (active); in the test on SNB-19 CNS it was 2.14% (active); with U251 CNS, -22.4% (active); with PC-3 prostate it was 6.99% (active); in the test on UACC-62 melanoma, -70.4% (active); in the test on LOX IMVI melanoma it was -33.5% (active). Moreover, the growth with SK-MEL-28 melanoma was -30.6% (active).
Consider `CCCCN1CCCn2c1nc1c2c(=O)n(CCC)c(=O)n1CCC`, for which the growth was 105% with DU-145 prostate; 75.7% in the test with K-562 leukemia; 123% with MALME-3M melanoma; 93.8% in the test with MDA-MB-231 breast; 91.3% in the test with RXF 393 renal; 95.2% in the test on SF-268 CNS. Moreover, the growth in the test with SF-295 CNS is 102%; in the test on SF-539 CNS, 100%; with UACC-257 melanoma it was 97.4%; with M14 melanoma, 110%; in the test on HCT-15 colon, 106%; with HT29 colon it was 97.8%. Besides, the growth was 74.2% with SNB-75 CNS; 96.6% with SNB-19 CNS; 91.8% in the test on U251 CNS; 91.3% in the test with PC-3 prostate; 85.4% in the test with UACC-62 melanoma; 93.8% with LOX IMVI melanoma. The growth with SK-MEL-28 melanoma was 103%.
On to `CC1=C[C@H]2c3c(c(O)c(O)c4oc5ccccc5c(=O)c34)[C@H](c3cc(O)c(O)c4oc5ccccc5c(=O)c34)[C@H]2C(C)(C)C1`, for which the growth in the test on DU-145 prostate was 14.9%; in the test on K-562 leukemia it was 3.25% (active); with MALME-3M melanoma it was -1.47% (active); with MDA-MB-231 breast it was 12.1%; in the test on RXF 393 renal, 7.55% (active); in the test on SF-268 CNS, 5.33% (active). The growth is -33.4% (active) in the test on SF-295 CNS; -5.05% (active) with SF-539 CNS; 7.1% (active) in the test with UACC-257 melanoma; -70.4% (active) in the test on M14 melanoma; 13.7% in the test with HCT-15 colon; 14.8% in the test on HT29 colon. Moreover, the growth was -29.7% (active) in the test on SNB-75 CNS; 13.8% in the test on SNB-19 CNS; 5.08% (active) with U251 CNS; 5.67% (active) in the test with PC-3 prostate; -65.5% (active) in the test with UACC-62 melanoma; -78.9% (active) in the test with LOX IMVI melanoma. The growth in the test on SK-MEL-28 melanoma was 18.3%.
`CC(=O)Nc1ccc(S(=O)(=O)Nc2cccc(-c3nc(-c4ccc(NC(=O)c5cccnc5)cc4Cl)no3)c2)cc1`: the growth with DU-145 prostate was 54.6%; in the test on K-562 leukemia, 18.9%; with MALME-3M melanoma, 59.7%; in the test with MDA-MB-231 breast, 47.5%; in the test with RXF 393 renal it was 76.5%; in the test on SF-268 CNS, 48.2%. In addition, the growth was 42.2% with SF-295 CNS; 7.87% (active) with SF-539 CNS; 35% in the test with UACC-257 melanoma; 27.1% with M14 melanoma; 88.3% in the test with HCT-15 colon; 9.79% (active) in the test with HT29 colon. The growth in the test on SNB-75 CNS is 27.6%; in the test with SNB-19 CNS, 37.7%; with U251 CNS, 29.7%; in the test with PC-3 prostate, 25.8%; with UACC-62 melanoma, 37.4%; in the test with LOX IMVI melanoma, 40.2%. In addition, in the test on SK-MEL-28 melanoma, the growth was 50.6%.
In the case of `CCN=C1C=CC(=C(c2ccc(N)cc2)c2ccc(N(CC)CC)c(C)c2)C=C1`, the growth in the test on DU-145 prostate was -20.6% (active); in the test on K-562 leukemia, 3.56% (active); in the test on MALME-3M melanoma, -31% (active); in the test with MDA-MB-231 breast, -17.6% (active); in the test on RXF 393 renal, -16.7% (active); in the test with SF-268 CNS, 4.51% (active). Further, the growth in the test on SF-295 CNS is -19.1% (active); with SF-539 CNS, -31.2% (active); in the test with UACC-257 melanoma, -0.947% (active); with M14 melanoma it was -42.1% (active); with HCT-15 colon it was 7.26% (active); in the test with HT29 colon, 5.82% (active). The growth in the test with SNB-75 CNS is -28.4% (active); with SNB-19 CNS, 11.5%; with U251 CNS, -19% (active); in the test with PC-3 prostate, -5.29% (active); in the test on UACC-62 melanoma, -36.6% (active); in the test on LOX IMVI melanoma, -56.2% (active). Also, in the test with SK-MEL-28 melanoma, the growth is -19.1% (active).
Regarding `O=C1c2cc3c(cc2-c2c1c1ccc(F)cc1c(=O)n2CCCNCCO)OCO3`, the growth in the test with DU-145 prostate is -68.5% (active); in the test on K-562 leukemia, -55.7% (active); with MALME-3M melanoma, -72.2% (active); in the test on MDA-MB-231 breast it was -70% (active); in the test with RXF 393 renal it was -92.4% (active); in the test on SF-268 CNS, -54.6% (active). The growth was -14.3% (active) with SF-295 CNS; -86.4% (active) in the test with SF-539 CNS; -28% (active) with UACC-257 melanoma; -39.7% (active) in the test on M14 melanoma; -41.8% (active) with HCT-15 colon; -74.3% (active) with HT29 colon. For the same compound, the growth in the test on SNB-75 CNS is -98.5% (active); with SNB-19 CNS, -21.9% (active); with U251 CNS, -82.8% (active); in the test on PC-3 prostate it was -41.9% (active); with UACC-62 melanoma, -60.5% (active); in the test with LOX IMVI melanoma, -88.3% (active). Besides, the growth in the test with SK-MEL-28 melanoma was -13.8% (active).
For `Cc1ccccc1COc1ccc(-c2onc(C)c2-c2ccc(Cl)cc2)cc1`, the growth in the test with DU-145 prostate was 77.4%; with K-562 leukemia, 14.4%; in the test with MALME-3M melanoma it was 59.8%; in the test with MDA-MB-231 breast, 90.8%; with RXF 393 renal it was 70.2%; with SF-268 CNS, 75.6%. In addition, the growth is 49.4% with SF-295 CNS; 63.5% in the test on SF-539 CNS; 70.9% in the test with UACC-257 melanoma; 32.2% with M14 melanoma; 37.6% with HCT-15 colon; 16.9% with HT29 colon. The growth in the test on SNB-75 CNS was 52.9%; in the test on SNB-19 CNS, 55.5%; in the test with U251 CNS, 41.3%; in the test on SK-MEL-5 melanoma, 73.4%; with UACC-62 melanoma, 48.5%; in the test with LOX IMVI melanoma it was 68%. Further, the growth in the test with SK-MEL-28 melanoma is 70.5%.
